# TDP1 cell noCPT: qHTS for Inhibitors of human tyrosyl-DNA phosphodiesterase 1 (TDP1): qHTS in cells in absence of CPT. DT40 Tdp1-/- hTDP1 cells, no CPT, ATP luminescence, 48 h. Potency, µM (series often up to 46.2 µM), inactives show top-dose activity change, negative = growth inhibition, most hits filed as inhibitors. 420,000 compounds, 15% hits. AID 686978, 2013; further: potency means the concentration at half of the fitted maximal effect; on the % scale 0 is the no-effect control and ±100 the full control effect; nearly all actives have a fitted effect of over 55% in size
#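 Compound effects on proliferation are scored in DT40 Tdp1-/-;hTDP1 cells in the absence of CPT. ATP levels (CellTiter-Glo luminescence) are recorded after a ≥48 hr, 37 °C incubation.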
# MCF10A rerep: inducers of DNA re-replication in MCF 10A breast cells; MCF 10A DNA re-replication, Hoechst nuclear intensity, 48 h; Potency, µM (doses to about 46.1 µM), for the others: at the highest dose activity, positive = re-replication, most hits filed as activators; 350,000 compounds, 2.9% hits; AID 624296; further: potency means the concentration at half of the fitted maximal effect; % of control where 0% means no effect; nearly all actives have a fitted effect of over 50% in size
# SW480 rereplic: inducers of DNA re-replication in SW480 colon cancer cells | SW480 DNA re-replication, Hoechst DNA content imaging, 48 h | Potency, µM (top dose mostly 46.1 µM), for the others: at the top dose re-replication activation, usual class: activators | 340,000 compounds, 1.8% hits; further: potency means the concentration at half of the fitted maximal effect; % of control where 0% means no effect; nearly all actives have a fitted effect of over 55% in size
#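 First, 250 cells per well were seeded. Next, compound or vehicle (23 nL) was pinned in, plates sat 48 hr at 37 C. Finally Hoechst was added for 40 min before fluorescence scanning.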
# IL-1B inflam inh: inhibitors of inflammasome signaling (IL-1 beta secretion); THP-1 LPS/ATP IL-1B secretion, AlphaLISA, 16 h; hits give low values; activity change, % at 57.5 µM; 360,000 compounds, 4.7% hits; AID 743279; in the data active means activity change below about -50%; inconclusive means mostly about -30% to -49%; further: on the % scale 0 is the no-effect control and ±100 the full control effect
#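 THP-1 cells pretreated 1 hr with compounds (up to 57.5 uM final), then stimulated with LPS (250 ng/mL final) plus ATP (1.25 mM final); secreted IL-1B measured by AlphaLISA after 16 hr, decreased signal indicating inhibition.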
# BCR signal inh: inhibitors of chronic active B-cell receptor signaling; ABC-DLBCL IkBa-CBG/CBR reporter, luminescence ratio, 4 h; AID 493014; 340,000 compounds, 0.05% hits; Potency, µM (series often up to 46.1 µM), for inactives: at the highest dose activity change, negative = inhibition, actives largely listed as inhibitors; active means well fitted inhibition curve with a large enough effect in the signal ratio, with a control signal flat, not every such curve was filed as active; inconclusive means small, poorly fitted or top-dose-only effect, or effect the other way, or a change in a side signal; the % refers to the signal ratio;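 further: potency means the concentration at half of the fitted maximal effect; plate controls were basal doxycycline-induced cells for no effect and cells given 10 µM MG132 for full effect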
#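 Concentration-response series (up to 46 uM) were applied to TMD8 dual-reporter cells for 4 h at 37C with doxycycline. Green/red ratio, after filter-overlap correction, defined %Activity; red signal alone was normalised to basal cells and zero luminescence.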
# DT40 TDP1 CPT: DT40-hTDP1 cell growth loss with CPT; chicken DT40 Tdp1-/-;hTDP1 cells + 20 nM CPT, ATP luminescence, 48 h; Potency, µM (highest dose often 46.2 µM), inactives show at the top dose activity change, negative = growth inhibition, actives largely listed as inhibitors; 420,000 compounds, 12% hits; AID 686979; further: potency means the concentration at half of the fitted maximal effect; on the % scale 0 is the no-effect control and ±100 the full control effect; nearly all actives have a fitted effect of over 55% in size
#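 Chicken DT40 Tdp1-/- cells stably complemented with human TDP1 were seeded at 400 cells/well in medium containing 20 nM camptothecin, exposed to pin-transferred compounds, and grown at 37 °C for at least 48 hr. Viability was read as ATP luminescence.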
# * = called active by the depositor; u = inconclusive; x = no result given; [ ] = remark or other dose. Sampled rows, rich in hits. Any-hit rate of the full collection: about 19%. Unless noted, the call rests on the fitted dose curve; in most records, active means well fitted curve in the direction sought with a large enough effect; inconclusive means small, poorly fitted or top-dose-only effect, or another doubt; inactive means no such curve, though single readings can be large; an effect the other way counts as inactive or inconclusive.
SMILES,TDP1 cell noCPT,MCF10A rerep,SW480 rereplic,IL-1B inflam inh,BCR signal inh,DT40 TDP1 CPT
Cc1ccc(OCCCn2ccnc2)cc1C,18µM*,-11%,-5%,-5,0%,u
COc1cccc(-c2cc(C(=O)N3CC4(C)CC3CC(C)(C)C4)no2)c1 (stereo not drawn),21µM*,u,0%,-8,-1%,u
COc1ccc(NC(=O)C2CCCN2S(=O)(=O)c2ccc3c(c2)CC(C)N3C(C)=O)cc1OC (stereo not drawn),0%,2%,2%,22,-6%,u
O=C(CSc1ccccc1)Nc1ccc2c(c1)OCCO2,10%,u,0%,-2,u,2%
COCCCNC(=S)NCCNc1nc2cc(C)cc(C)c2cc1C#N,u,2%,10%,u,0%,u
Cc1ccc(C(=O)N/N=C\C=C\c2ccc(Br)cc2)cn1,u,11%,u,20,u,-24%
COc1ccc(NC(=O)N2CCN(c3nc4ccccc4n3C(C)C)CC2)cc1,-28%,3%,-8%,-1,0%,u
Fc1ccc(-n2cc(-c3ccccc3)c3c(N4CCOCC4)ncnc32)cc1,21µM*,u,14%,-6,10%,21µM*
O=C(Nc1ccc(NC(=O)c2sc3ccccc3c2Cl)cc1)c1ccco1,u,12µM*,u,-3,u,-19%
CCOC(=O)C1=C(C)N(Cc2ccccc2)C(=O)NC1c1ccccc1OS(=O)(=O)c1ccccc1[N+](=O)[O-] (stereo not drawn),9.2µM*,13%,u,u,x,10µM*
CC(C)(C)OC(=O)N1CCC(CNC(=O)c2ccc(F)cc2)CC1,-20%,1%,-2%,8,3%,-23%
CC(C)CNc1ncnc2c1ncn2[C@H]1CN(Cc2ccncc2)C[C@@H](CO)O1,u,x,x,56,x,-25%
CCOc1ccc(CNCc2ccccc2Cl)cc1,u,23%,-51%[1.84 µM],u,3%,16µM*
CC(=O)c1ccc(N2CCN(S(=O)(=O)c3cc(-c4cc(C)no4)ccc3C(C)C)CC2)cc1,u,u,-3%,-13,11%,u
COCCNC(=O)C1(C)CCCN(CCS(=O)(=O)c2ccc(C)cc2)C1 (stereo not drawn),-12%,x,x,7,x,-19%
O=C1N=C(N2CCN(Cc3ccccc3)CC2)S/C1=C/c1cccs1,12µM*,-35%,4%,x,9%,-17%
CCN1CCN(c2ccc(S(=O)(=O)N3CCCCC3)cc2NC(=O)c2ccc(OC(F)F)cc2)CC1,u,6%,-4%,-76*,-1%,u
CC1CCN(C2=NC(=O)/C(=C/c3cccc(O)c3)S2)CC1,u,2%,-6%,-75*,u,u
CC(CNC(=O)Cn1ccc2cc(S(=O)(=O)N3CCCCCC3)ccc21)c1ccccc1 (stereo not drawn),u,x,x,x,x,16µM*
CN(C)C(=O)CNc1ccn2nc(-c3cccc(Cl)c3)cc2n1,18µM*,x,x,20,x,23µM*
Cc1ccc(N2C(=O)C(Cl)=C(Nc3c(C)n(C)n(-c4ccccc4)c3=O)C2=O)cc1,13µM*,-6%,16%,-16,-2%,u
CC1(C)Cc2c(c(N3CCCC3)nc3sc4c(N5CCN(CCO)CC5)ncnc4c23)CO1,11µM*,1%,u,-61*,u,16µM*
CCOC(=O)CSc1n[nH]c(NS(=O)(=O)c2ccccc2C(F)(F)F)n1,-5%,-2%,16%,-77*,0%,8%
N#C/C(=C\c1cccc(Oc2ccccc2)c1)C(=O)N1CCOCC1,u,u,u,-100*,-16%,u

# Source: PubChem BioAssay
